Assay outcomes as filed in PubChem BioAssay.
In the library only some 7.4% were active in any assay of this set; here they are far more common.
SMN2 splice up: SMN2 splice variant enhancement. HEK293 SMN2-luciferase splicing reporter, luminescence, 30-36 h. 2.8% of 210,000 active. Potency, µM (doses to about 46.1 µM), most hits filed as activators; also: nearly all actives have a fitted effect of over 55% in size
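HEK293 cells carry an SMN2 […]–luciferase reporter in which exon 7 inclusion puts luciferase in frame. Cells were plated 10-12 h before compound addition, then incubated 30-36 h at 37C. ONE-Glo luminescence was read; sodium butyrate at 4.5 mM final served as control.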
Rab9 prom act: activators of Rab9 promoter; Huh7 Rab9 promoter-luciferase reporter, luminescence, 24 h; 2.8% of 320,000 active; Potency, µM (titrated, usually from 9.22 µM), most hits filed as activators; AID 485297; also: nearly all actives have a fitted effect of over 60% in size
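Luciferase signal after 10 min detection reagent at ambient indicates Rab9 promoter upregulation; stably transfected Huh7 cells were treated 24 h with compound in DMSO at 37 °C, 5% CO2.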
ELG1 genotox: induces genotoxicity in HEK293T cells with luciferase-tagged ELG1 | HEK293T ELG1-luciferase reporter, luminescence, 16 h | Potency, µM (top dose mostly 46 µM), actives largely listed as activators | 1.3% of 330,000 active; also: nearly all actives have a fitted effect of over 60% in size
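Step 1: seed 2,000 HEK293T ELG1-luciferase cells per well. Step 2: add compound or DMSO, incubate 16 hr at 37 °C. Step 3: ONE-Glo, 30 min at room temperature, read luminescence.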
FLuc modulator: counter-screen for miR-21 project: firefly luciferase inhibitors or activators | P08659 | purified FLuc, Km substrates, luminescence inhibition | Potency, µM (doses to about 57.5 µM), most hits filed as inhibitors | 6.9% of 360,000 active | AID 588342; also: nearly all actives have a fitted effect of over 55% in size
Target sequence (P08659 whole entry, looked up): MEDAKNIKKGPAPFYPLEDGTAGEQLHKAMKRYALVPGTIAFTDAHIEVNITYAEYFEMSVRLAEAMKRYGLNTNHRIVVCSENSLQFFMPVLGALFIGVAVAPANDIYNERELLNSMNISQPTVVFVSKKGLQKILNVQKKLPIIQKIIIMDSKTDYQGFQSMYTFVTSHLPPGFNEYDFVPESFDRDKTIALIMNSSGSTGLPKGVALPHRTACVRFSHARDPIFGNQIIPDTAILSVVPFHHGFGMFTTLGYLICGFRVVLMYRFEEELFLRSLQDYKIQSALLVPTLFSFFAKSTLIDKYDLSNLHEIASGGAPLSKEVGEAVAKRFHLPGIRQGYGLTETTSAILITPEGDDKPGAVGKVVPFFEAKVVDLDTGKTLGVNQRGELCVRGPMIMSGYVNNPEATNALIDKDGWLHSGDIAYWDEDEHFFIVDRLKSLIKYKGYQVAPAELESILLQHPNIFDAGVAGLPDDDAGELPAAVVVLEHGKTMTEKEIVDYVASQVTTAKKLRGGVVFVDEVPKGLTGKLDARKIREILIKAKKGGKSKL
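Purified P. pyralis luciferase, 10 nM final, with Km-level 10 uM D-luciferin and 10 uM ATP in 50 mM Tris acetate pH 7.5, 10 mM Mg acetate, 0.01% Tween-20, 0.05% BSA; 6-point qHTS titration about 60 µM downward; luminescence read.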
NPC1 promoter act: activates the NPC1 promoter | Huh7 NPC1 promoter luciferase reporter, 24 h | Potency, µM (doses to about 9.22 µM), usual class: activators | 2.4% of 320,000 active; also: nearly all actives have a fitted effect of over 60% in size
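Readout is luciferase luminescence, reflecting NPC1 promoter activation in stably transfected Huh7 cells after 24 h compound exposure at 37 °C in reduced-serum medium with 10% FBS.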
A number is an active result; - = inactive; ? = inconclusive; . = no result shown; [ ] = dose if it differs, or a comment. Calls follow the shape of the dose curve; as a rule, active = well fitted curve in the direction sought with a large enough effect; inconclusive = small, poorly fitted or top-dose-only effect, or another doubt; inactive = no such curve, though single readings can be large; an effect the other way counts as inactive or inconclusive.

SMILES	SMN2 splice up	Rab9 prom act	ELG1 genotox	FLuc modulator	NPC1 promoter act
O=C(COc1ccccc1Cl)Nc1cccc(S(=O)(=O)N2CCCC2)c1	.	-	-	19µM	-
COc1ccc(NC(=O)CCc2c(C)nc3nc(CNC(=O)OC(C)(C)C)nn3c2C)cc1OC	-	.	.	-	.
Cc1cc(NC(C)c2ccccc2)n2ncc(-c3ccccc3)c2n1 (stereo not given)	.	3.98µM	?	12µM	2.51µM
CN1CCN(C(=O)c2cc(-c3ccco3)on2)CC1	-	-	-	?	-
CCOc1ccc(NC(=O)c2sc3ccccc3c2Cl)cc1	-	.	.	-	.
Cc1ccc(-c2nnc(NC(=O)C3=COCCO3)o2)c(C)c1	.	-	-	15.1µM	-
CCN(Cc1cccs1)C(=O)CN1C(=O)NC2(CCCc3ccccc32)C1=O (stereo not given)	.	-	-	-	-
Cn1nc(C(F)(F)F)c(-c2ccc(Br)cc2)c1NC(=O)c1ccco1	.	-	-	-	-
CCOC(=O)c1cnc(SCc2cccc(C)c2)nc1N	?	-	16.4µM	?	-
COc1cc(/C=C(\C#N)c2ccccn2)ccc1OCc1ccccc1Cl	.	-	-	-	-
CCOc1ccc(OCCSc2nc(C)cc(=O)[nH]2)cc1	-	?	?	13µM	?
COc1ccc(-c2csc(NC(=O)c3c(C)noc3C)n2)cc1F	.	-	-	?	-
COc1ccc(CNc2ncnc3c2c(-c2ccccc2)cn3-c2ccc(C)c(Cl)c2)cc1	.	.	.	-	.
CCOC(=O)c1sc(NC(=O)c2cc(-c3ccc(C)cc3)nc3ccccc23)c(C#N)c1C	-	-	-	12µM	-
CCCCCn1nc(C(=O)N2CCc3ccccc32)c2ccccc2c1=O	.	-	-	-	-
Cc1ccc(NC(=O)O/N=C/c2c(C)nn(C(C)(C)C)c2C)cc1Cl	.	-	-	0.13µM	-
Cc1ccc(Nc2ncccc2C(N)=O)cc1	11.2µM	2.82µM	?	?	3.55µM
CCOC(=O)CNC(=O)CSc1ncnc2c1cnn2-c1ccc(Cl)cc1	-	-	-	-	-
O=C(CSc1nnc2ccccn12)Nc1nsc(-c2ccccc2)n1	-	-	-	15µM	-
CCN1CCN(Cc2nc3cc(NC(=O)c4cccc([N+](=O)[O-])c4)ccc3n2CC)CC1	.	.	.	-	.
CN(C)c1ccc(C2CC(c3ccccc3)=Nc3nc(-c4ccccc4)cn32)cc1 (stereo not given)	-	-	-	13µM	-
O=C(c1cccc(F)c1)N1CCC2(CC1)CCN(c1ccncc1)CC2	-	.	.	.	.
COc1cccc(N2CCN(c3cnc4ccccc4n3)CC2)c1	-	1.58µM	-	23.9µM	?
Cc1ccc(C(=O)NCC(=O)OCC(=O)c2ccc3c(c2)OCCO3)cc1C	-	-	-	21.3µM	-
CCOc1ccc(NC(=S)Nc2cc(-c3ccccc3)[nH]n2)cc1	-	-	-	21µM	-
SMILES	SMN2 splice up	Rab9 prom act	ELG1 genotox	FLuc modulator	NPC1 promoter act
COc1ccc(CCN(C)C(=O)c2ccc(COc3ccccc3)o2)cc1OC	.	-	-	-	-
Cc1nn(-c2ccccc2)c2c1N(CC(=O)NCc1ccc(N(C)C)cc1)C(=O)CS2	.	.	.	-	.
C/C(=N\Nc1ccc(S(N)(=O)=O)cc1[N+](=O)[O-])c1ccccc1O	.	-	-	-	-
Cc1cccc(/C(N)=N/OC(=O)c2ccco2)c1	16µM	?	2.3µM	1.9µM	?
NC(=O)c1ccsc1NC(=O)C1CCCN1S(=O)(=O)c1ccc(Cl)cc1 (stereo not given)	-	-	-	-	-
COc1ccc(/C=N/NC(=O)c2cc[n+]([O-])cc2)cc1	.	-	-	?	-
COc1ccccc1-c1ccc(SCC(=O)N2CCOCC2)nn1	-	-	-	-	-
Cc1ccnc(NC(=O)c2oc3ccccc3c2C)c1	.	2.51µM	?	1.2µM	2.82µM
CCC/C=C(\CCC)C(NS(=O)(=O)c1ccc(C(F)(F)F)cc1)c1ccc(C(=O)OC)cc1 (stereo not given)	-	.	.	.	.
Cc1csc(NC(=O)c2ccc(OCC3CCCO3)cc2)n1 (stereo not given)	1.4µM	0.45µM	-	5.4µM	?
CSCCC(NC(=O)OC(C)(C)C)C(=O)Oc1ccc2c(=O)c(-c3ccc4c(c3)OCCO4)coc2c1 (stereo not given)	18µM	0.79µM	?	11µM	1.4µM
C/C(=N\Nc1nc(C(C)(C)C)cs1)c1ccc(O)cc1	.	?	?	21µM	?
CC(=O)Nc1ccc(N=Nc2c(C)[nH]n(C(N)=S)c2=O)cc1	-	?	?	15µM	-
O=C(NCCc1ccccn1)c1ccc2nc(Cc3ccccc3F)oc2c1	.	2µM	4.61µM	10.7µM	2.82µM
O=C1OC(c2ccc(Br)cc2)=N/C1=C\N1CCCCC1	13µM	2.5µM	15µM	?	2.2µM
CC(=O)Nc1ccc2nc(-c3ccccn3)[nH]c2c1	11µM	2.8µM	?	19µM	3.5µM
Cc1cc(N)ccc1N=Nc1c(C)n(C)n(-c2ccccc2)c1=O	-[1.84 µM]	?	?	?	-
Cc1ccc2[nH]c(=O)c(CN(Cc3ccccc3)C(=S)NCCCN(C)C)cc2c1	.	0.316µM	0.731µM	0.757µM	0.316µM
CCOC(=O)c1c(C)[nH]c(C)c1S(=O)(=O)N(C)CC(=O)Nc1ccc(C)cc1C	.	.	.	-	.
O=C(/C=C/c1ccco1)NCC(=O)N/N=C/c1ccccc1[N+](=O)[O-]	-	-	-	-	-
Cn1c(=O)n(C)c2cc(NS(=O)(=O)c3ccc(Cl)cc3)c(NCc3ccccc3)cc21	-	.	.	15.1µM	.
COc1cccc(-c2cc(C(F)(F)F)n3nc(N)nc3n2)c1	-	-	-	-	-
N#Cc1ccccc1COC(=O)CCC(=O)c1cccs1	.	-	-	12µM	-
COc1cccc(/C=N/Nc2ccc(C(=O)O)cc2)c1O	-	-	-	0.19µM	-
CCCc1ccc2oc(C(=O)NCCc3cnn(C)c3)c(C)c2c1	.	1.78µM	?	13.5µM	3.55µM
SMILES	SMN2 splice up	Rab9 prom act	ELG1 genotox	FLuc modulator	NPC1 promoter act
Cc1ccc(C(=O)CC2(O)C(=O)N(Cc3ccccc3)c3ccccc32)o1 (stereo not given)	11µM	-	-	-	-
CCCCn1c(CNC(=O)c2ccc(OC)cc2)nnc1SCC(=O)Nc1ccccc1	-	.	.	-	.
NC(=S)N/N=C/c1ccc(C23CC4CC(CC(C4)C2)C3)cc1	.	-	?	21µM	-
Nc1cc(=O)[nH]c2nnc(SCC(=O)Nc3cccc4ccccc34)n12	.	-	-	-	-
Cc1ccc(C(=O)Nc2nc3ccc(S(=O)(=O)N4CCCC4)cc3s2)cc1	.	.	.	-	.
NC(=O)C1CCN(C(=O)COc2ccc3ccccc3c2Br)CC1	.	-	-	-	-
COc1ccccc1NC(CC(=O)c1ccccc1)C(=O)OCC(=O)c1ccc(F)cc1 (stereo not given)	5.62µM	-	1.64µM	1.69µM	-
COc1ccccc1C(=O)Nc1ccc(N2CCN(C(C)=O)CC2)cc1	-	-	-	?	-
Cc1ccc(C(=O)/C=C/c2cn(CC(O)CN3CCOCC3)c3ccccc23)cc1 (stereo not given)	-	-	-	?	-
